Source: PubChem BioAssay AID743465 (Broad Institute, 2014)
This is one part of the list. Results filed as inconclusive are left out. The source made the active and inactive calls.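 How the source made its calls: active means compounds lowering PCK1 expression whose fitted half-maximal concentration is at most twice the top tested dose; inconclusive means flat fit with moderate opposite-direction effect, or poor fit; inactive means the rest.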

Test: hepatocyte PCK1 gene expression decrease – cell-based, primary mouse hepatocytes, RT-qPCR, cherry-pick, PGC-1a acetylation activator project, dose response (AID 743465);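 further: values are delta delta Ct of PCK1 relative to GAPDH; higher delta delta Ct means lower PCK1 expression so positive values indicate hits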
Conditions: PCK1 mRNA qPCR, forskolin-stimulated; series mostly up to 26 µM

Compound	outcome
CCOC(=O)c1c(-c2ccc(C)cc2C)csc1NC(=O)CSc1nnnn1C	inactive
Cc1ccc(S(=O)(=O)Nc2ccc3c(c2)C(=O)N([C@@H](C)CO)C[C@@H](C)[C@H](CN(C)C(=O)Nc2cccc4ccccc24)OCCCC[C@H](C)O3)cc1	inactive
O=C(NCCC1CCCCN1S(=O)(=O)c1cccs1)C(=O)Nc1ccc(F)cc1F (centres undefined)	inactive
CCCCC(=O)Nc1ccc(C(=O)NCCCn2ccnc2)cc1	inactive
Cc1cc(C(=O)NNS(=O)(=O)c2ccccc2C(F)(F)F)nn1C(C)(C)C	inactive
O=C(NCc1ccccc1)C(c1ccccc1)N(C(=O)c1csnn1)c1ccc(F)cc1 (centres undefined)	inactive
COc1ccc(Nc2nnc(C)c3ccccc23)cc1	inactive
CCC(C)(C)n1nnnc1C(c1ccccc1OC)N1CCSCC1 (centres undefined)	inactive
CC(C)CCNc1nc(N2CCCC2)c2c(c1C#N)CCN(C)C2	inactive
CCOc1ccccc1CN1CCN(C2CCC2)CC1CCO (centres undefined)	inactive
CCOC(=O)c1c(NC(=O)CSc2cn(CC)c3ccccc23)sc2c1CCC2	inactive
COc1ccc(-n2nnnc2CNC(=O)c2ccc3ccccc3c2)cc1	inactive
Cc1cc(C)c2c(-n3cccc3)c(C(=O)NNS(=O)(=O)c3ccc(F)cc3)sc2n1	inactive
Cc1ccc(OCC(=O)NCCCNC(=O)c2cccnc2)cc1C	inactive
